Binding signal data for 1 sequence are collected here from article PMC7862700, “An all-to-all approach to the identification of sequence-specific readers for epigenetic DNA modifications on cytosine”.

Common to all, as to assay: DAPPL (digital affinity profiling via proximity ligation, sequencing); 10 mM Tris-HCl pH 7.5, 50 mM NaCl, 1 mM DTT, 4% glycerol, room temperature, 30 min; GST-TFs on glutathione beads, 16-mer random dsDNA library, 0.1% formaldehyde crosslink after washing; high values mean tight binding
One experiment addresses T1, FEV (Homo sapiens, UniProt Q99581 1-238).
T1 sequence: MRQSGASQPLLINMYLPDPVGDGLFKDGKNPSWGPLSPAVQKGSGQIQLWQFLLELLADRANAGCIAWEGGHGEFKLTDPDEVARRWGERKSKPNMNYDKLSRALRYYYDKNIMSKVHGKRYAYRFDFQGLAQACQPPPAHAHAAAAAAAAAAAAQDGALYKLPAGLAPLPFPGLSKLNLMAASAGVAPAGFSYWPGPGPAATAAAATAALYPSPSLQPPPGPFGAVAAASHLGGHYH
To be noted: protein: recombinant; tags: N-terminal GST; dsDNA, one strand shown. In a few lines: (§1)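 Binding signal is given per hexamer as its read frequency for a factor divided by its frequency in the tag-only sample. GST-fused human transcription factors were expressed in yeast, captured on glutathione beads, barcoded with DNA and pooled with that sample, then incubated with 200 nmole of a 16-mer random double-stranded DNA library in Tris/NaCl/DTT/glycerol buffer for 30 min at room temperature. The pools were then washed, crosslinked, proximity-ligated, amplified by PCR and sequenced on an Illumina NextSeq500.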

For another experiment, the target named is ETV5 (Homo sapiens, UniProt P41161 1-510). The conditions noted are these: protein: recombinant; tags: N-terminal GST; dsDNA, one strand shown. In a few lines: as §1
Another experiment has as its target HSF1 (Homo sapiens, UniProt Q00613 1-529). The conditions noted are these: protein: recombinant; tags: N-terminal GST; chain copies: 3; dsDNA, one strand shown. In a few lines:
as §1

In the next experiment the target is T2, SPIC (Homo sapiens, UniProt Q8N5J4 1-248).
T2 sequence: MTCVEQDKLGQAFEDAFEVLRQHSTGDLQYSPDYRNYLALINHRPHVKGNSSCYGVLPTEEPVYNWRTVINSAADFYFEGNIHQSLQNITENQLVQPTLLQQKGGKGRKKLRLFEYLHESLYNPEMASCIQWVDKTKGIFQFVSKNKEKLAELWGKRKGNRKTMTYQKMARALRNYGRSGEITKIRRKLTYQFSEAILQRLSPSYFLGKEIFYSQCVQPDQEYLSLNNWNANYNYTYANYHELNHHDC
The conditions noted are these: protein: recombinant; tags: N-terminal GST; dsDNA, one strand shown. In a few lines: as §1

A further experiment has as its target ELF4 (Homo sapiens, UniProt Q99607 1-663). To be noted: protein: recombinant; tags: N-terminal GST; dsDNA, one strand shown. In a few lines:
as §1

Another experiment addresses T3, ELK4 (Homo sapiens, UniProt P28324-2 1-405).
T3 sequence: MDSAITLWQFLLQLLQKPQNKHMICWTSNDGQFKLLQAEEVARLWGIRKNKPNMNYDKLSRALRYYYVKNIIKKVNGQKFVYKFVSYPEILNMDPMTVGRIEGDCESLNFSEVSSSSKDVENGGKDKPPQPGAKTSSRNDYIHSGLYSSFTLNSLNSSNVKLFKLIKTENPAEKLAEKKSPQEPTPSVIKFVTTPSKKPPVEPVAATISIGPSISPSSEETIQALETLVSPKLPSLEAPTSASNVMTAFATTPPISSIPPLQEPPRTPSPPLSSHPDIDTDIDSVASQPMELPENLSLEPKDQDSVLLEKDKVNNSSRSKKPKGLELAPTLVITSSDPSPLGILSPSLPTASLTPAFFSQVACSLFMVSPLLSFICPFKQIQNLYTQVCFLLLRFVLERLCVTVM
The conditions noted are these: protein: recombinant; tags: N-terminal GST; dsDNA, one strand shown. In a few lines:
as §1

A further experiment addresses T4, ETV2 (Homo sapiens, UniProt O00321 1-342).
T4 sequence: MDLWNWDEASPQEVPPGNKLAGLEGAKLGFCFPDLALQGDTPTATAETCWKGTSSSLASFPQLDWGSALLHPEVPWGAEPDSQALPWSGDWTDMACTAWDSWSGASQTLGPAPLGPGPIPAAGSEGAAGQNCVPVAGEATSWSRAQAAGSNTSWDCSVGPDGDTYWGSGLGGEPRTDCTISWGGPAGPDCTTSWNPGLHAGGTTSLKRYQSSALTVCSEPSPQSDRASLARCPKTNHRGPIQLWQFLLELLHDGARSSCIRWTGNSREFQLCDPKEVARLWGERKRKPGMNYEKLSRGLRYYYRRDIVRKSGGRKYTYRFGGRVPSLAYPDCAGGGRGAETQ
The conditions noted are these: protein: recombinant; tags: N-terminal GST; dsDNA, one strand shown. In a few lines: as §1

The target of a further experiment is T5, ELF3 (Homo sapiens, UniProt P78545 1-371).
T5 sequence: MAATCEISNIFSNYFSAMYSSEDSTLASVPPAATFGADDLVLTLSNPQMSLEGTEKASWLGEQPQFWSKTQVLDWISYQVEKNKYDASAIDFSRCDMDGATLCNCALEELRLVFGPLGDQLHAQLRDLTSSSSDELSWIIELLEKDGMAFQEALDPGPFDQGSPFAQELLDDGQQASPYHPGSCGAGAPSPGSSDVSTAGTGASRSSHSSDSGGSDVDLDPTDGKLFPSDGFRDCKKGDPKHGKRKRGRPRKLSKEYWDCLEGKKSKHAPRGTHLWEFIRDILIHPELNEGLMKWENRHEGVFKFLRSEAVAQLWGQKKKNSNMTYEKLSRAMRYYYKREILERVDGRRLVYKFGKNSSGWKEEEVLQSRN
The conditions noted are these: protein: recombinant; tags: N-terminal GST; dsDNA, one strand shown. In a few lines: as §1

In the next experiment the target is CRX (Homo sapiens, UniProt O43186 1-299). To be noted: protein: recombinant; tags: N-terminal GST; dsDNA, one strand shown. In a few lines:
as §1

In another experiment the target is ETV1 (Homo sapiens, UniProt P50549 1-477). To be noted: protein: recombinant; tags: N-terminal GST; dsDNA, one strand shown. In a few lines: as §1
The target of the next experiment is T6, ERF (Homo sapiens, UniProt P50548 1-548).
T6 sequence: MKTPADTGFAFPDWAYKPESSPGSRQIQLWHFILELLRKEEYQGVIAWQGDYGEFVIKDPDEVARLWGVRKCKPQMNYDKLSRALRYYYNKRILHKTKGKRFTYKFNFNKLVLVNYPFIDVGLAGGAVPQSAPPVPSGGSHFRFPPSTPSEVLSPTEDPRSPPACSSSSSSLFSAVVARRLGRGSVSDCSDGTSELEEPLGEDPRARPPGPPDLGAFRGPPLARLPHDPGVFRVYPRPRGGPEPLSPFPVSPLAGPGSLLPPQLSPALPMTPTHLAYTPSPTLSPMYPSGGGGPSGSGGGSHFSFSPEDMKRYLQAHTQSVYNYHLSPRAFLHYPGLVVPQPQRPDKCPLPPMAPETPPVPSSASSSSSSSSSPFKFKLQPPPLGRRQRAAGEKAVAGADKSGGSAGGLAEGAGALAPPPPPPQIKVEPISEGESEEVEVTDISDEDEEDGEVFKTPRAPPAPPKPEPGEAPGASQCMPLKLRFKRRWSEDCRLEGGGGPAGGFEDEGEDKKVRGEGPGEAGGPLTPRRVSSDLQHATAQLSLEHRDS
To be noted: protein: recombinant; tags: N-terminal GST; dsDNA, one strand shown. In a few lines:
as §1

In a further experiment the target is T7, ETV3L (Homo sapiens, UniProt Q6ZN32 1-361).
T7 sequence: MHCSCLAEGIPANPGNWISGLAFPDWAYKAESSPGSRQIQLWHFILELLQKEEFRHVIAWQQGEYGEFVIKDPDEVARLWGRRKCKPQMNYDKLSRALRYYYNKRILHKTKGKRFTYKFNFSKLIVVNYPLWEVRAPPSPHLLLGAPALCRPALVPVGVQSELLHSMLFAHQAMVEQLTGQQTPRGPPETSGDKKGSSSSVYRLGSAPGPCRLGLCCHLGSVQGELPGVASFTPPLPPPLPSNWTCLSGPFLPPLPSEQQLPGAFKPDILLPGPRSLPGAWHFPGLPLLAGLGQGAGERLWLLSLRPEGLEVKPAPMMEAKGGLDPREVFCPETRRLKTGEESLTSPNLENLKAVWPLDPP
The conditions noted are these: protein: recombinant; tags: N-terminal GST; dsDNA, one strand shown. In a few lines:
as §1

Another experiment concerns the target T8, ETS2 (Homo sapiens, UniProt P15036 1-469).
T8 sequence: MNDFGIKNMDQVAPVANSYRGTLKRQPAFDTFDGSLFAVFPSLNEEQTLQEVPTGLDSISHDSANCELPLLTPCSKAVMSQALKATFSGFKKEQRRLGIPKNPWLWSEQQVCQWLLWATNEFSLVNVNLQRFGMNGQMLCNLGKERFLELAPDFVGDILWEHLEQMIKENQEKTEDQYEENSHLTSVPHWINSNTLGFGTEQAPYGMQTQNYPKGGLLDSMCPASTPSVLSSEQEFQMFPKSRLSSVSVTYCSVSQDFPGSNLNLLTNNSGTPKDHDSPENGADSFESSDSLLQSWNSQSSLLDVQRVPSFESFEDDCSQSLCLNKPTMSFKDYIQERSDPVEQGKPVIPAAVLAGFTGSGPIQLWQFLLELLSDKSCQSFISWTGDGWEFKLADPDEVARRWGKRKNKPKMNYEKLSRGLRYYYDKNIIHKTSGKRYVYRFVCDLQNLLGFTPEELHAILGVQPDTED
To be noted: protein: recombinant; tags: N-terminal GST; dsDNA, one strand shown. In a few lines:
as §1

The target of the next experiment is T9, SPDEF (Homo sapiens, UniProt O95238 1-335).
T9 sequence: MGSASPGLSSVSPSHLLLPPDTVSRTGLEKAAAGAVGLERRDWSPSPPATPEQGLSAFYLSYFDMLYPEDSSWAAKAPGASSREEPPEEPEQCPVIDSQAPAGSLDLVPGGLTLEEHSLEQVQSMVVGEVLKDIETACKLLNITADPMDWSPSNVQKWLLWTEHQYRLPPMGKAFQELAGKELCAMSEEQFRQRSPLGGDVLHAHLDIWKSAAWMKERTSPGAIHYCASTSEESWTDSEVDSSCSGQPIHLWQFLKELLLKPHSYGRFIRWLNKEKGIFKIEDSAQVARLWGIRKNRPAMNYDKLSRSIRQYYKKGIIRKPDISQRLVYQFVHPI
The conditions noted are these: protein: recombinant; tags: N-terminal GST; dsDNA, one strand shown. In a few lines:
as §1

A further experiment deals with T10, ETV7 (Homo sapiens, UniProt Q9Y603 1-341).
T10 sequence: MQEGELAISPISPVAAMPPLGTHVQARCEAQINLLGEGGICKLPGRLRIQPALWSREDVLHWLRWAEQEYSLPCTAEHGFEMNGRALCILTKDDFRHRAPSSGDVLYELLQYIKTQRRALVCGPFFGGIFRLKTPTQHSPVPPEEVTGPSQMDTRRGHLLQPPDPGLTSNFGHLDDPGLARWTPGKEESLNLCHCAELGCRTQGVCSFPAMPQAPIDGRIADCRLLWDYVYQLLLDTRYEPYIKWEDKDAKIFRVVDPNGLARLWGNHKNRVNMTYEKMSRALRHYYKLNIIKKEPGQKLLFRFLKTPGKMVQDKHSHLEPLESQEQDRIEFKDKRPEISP
To be noted: protein: recombinant; tags: N-terminal GST; dsDNA, one strand shown. In a few lines: as §1

The target in a further experiment is T11, ELF5 (Homo sapiens, UniProt Q9UKW6-2 1-255).
T11 sequence: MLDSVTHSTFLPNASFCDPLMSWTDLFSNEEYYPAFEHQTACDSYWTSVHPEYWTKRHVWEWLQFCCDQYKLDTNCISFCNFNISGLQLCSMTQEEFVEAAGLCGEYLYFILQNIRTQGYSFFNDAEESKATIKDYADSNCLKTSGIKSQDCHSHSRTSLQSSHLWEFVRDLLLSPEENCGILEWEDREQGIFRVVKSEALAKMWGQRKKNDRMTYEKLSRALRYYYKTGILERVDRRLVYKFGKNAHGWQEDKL
To be noted: protein: recombinant; tags: N-terminal GST; dsDNA, one strand shown. In a few lines:
as §1

The target of a further experiment is T12, ETV3 (Homo sapiens, UniProt P41162-2 1-143).
T12 sequence: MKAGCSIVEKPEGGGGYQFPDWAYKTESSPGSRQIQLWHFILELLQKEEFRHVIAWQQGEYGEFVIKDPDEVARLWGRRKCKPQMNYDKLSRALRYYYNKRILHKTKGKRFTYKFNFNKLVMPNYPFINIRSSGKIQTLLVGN
The conditions noted are these: protein: recombinant; tags: N-terminal GST; dsDNA, one strand shown. In a few lines:
as §1

In another experiment the target is ETV6 (Homo sapiens, UniProt P41212 1-452). To be noted: protein: recombinant; tags: N-terminal GST; dsDNA, one strand shown. In a few lines:
as §1

ELF4, sequence (Q99607 whole entry): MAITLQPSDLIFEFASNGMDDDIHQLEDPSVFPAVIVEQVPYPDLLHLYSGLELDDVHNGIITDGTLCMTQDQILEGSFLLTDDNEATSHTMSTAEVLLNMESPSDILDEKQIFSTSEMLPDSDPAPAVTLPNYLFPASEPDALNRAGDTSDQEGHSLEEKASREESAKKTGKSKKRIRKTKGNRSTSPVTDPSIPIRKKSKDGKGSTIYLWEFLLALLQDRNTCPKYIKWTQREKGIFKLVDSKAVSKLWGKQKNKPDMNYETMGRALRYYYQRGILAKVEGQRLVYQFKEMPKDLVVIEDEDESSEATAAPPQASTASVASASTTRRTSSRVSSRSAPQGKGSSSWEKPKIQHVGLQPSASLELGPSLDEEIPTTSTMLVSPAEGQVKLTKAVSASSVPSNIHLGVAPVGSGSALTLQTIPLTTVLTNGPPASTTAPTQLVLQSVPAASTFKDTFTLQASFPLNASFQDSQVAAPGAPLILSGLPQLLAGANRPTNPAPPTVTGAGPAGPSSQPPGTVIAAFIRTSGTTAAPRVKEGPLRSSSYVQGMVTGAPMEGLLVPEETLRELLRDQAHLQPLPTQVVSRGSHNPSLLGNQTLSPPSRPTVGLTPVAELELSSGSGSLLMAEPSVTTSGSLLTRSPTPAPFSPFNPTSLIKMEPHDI
ETV5, sequence (P41161 whole entry): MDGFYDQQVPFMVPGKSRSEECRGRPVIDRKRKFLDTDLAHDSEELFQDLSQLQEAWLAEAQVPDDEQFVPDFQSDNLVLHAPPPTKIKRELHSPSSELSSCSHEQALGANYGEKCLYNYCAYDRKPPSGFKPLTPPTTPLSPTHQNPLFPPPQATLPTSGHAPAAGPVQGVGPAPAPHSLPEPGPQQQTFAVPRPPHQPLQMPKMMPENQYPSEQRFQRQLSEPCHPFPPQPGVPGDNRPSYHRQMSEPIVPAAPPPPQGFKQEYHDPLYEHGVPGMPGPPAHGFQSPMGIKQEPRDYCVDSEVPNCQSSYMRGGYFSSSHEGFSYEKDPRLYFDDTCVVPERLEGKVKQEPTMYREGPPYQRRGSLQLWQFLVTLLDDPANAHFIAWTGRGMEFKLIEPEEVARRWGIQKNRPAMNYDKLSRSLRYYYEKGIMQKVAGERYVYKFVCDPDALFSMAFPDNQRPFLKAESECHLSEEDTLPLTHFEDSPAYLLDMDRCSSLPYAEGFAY
ETV6, sequence (P41212 whole entry): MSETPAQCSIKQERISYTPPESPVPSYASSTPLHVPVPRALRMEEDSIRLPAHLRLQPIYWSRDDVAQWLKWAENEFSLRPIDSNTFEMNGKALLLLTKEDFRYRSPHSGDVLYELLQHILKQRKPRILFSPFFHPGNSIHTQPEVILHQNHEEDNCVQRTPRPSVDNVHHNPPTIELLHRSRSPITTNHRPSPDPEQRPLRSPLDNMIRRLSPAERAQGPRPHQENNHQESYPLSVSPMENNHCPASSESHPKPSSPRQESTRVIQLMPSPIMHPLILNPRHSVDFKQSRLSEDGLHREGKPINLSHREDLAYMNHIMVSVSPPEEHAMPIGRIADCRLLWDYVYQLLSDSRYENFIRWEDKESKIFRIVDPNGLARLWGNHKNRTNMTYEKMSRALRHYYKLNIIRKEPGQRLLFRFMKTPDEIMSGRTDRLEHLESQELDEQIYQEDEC
HSF1, sequence (Q00613 whole entry): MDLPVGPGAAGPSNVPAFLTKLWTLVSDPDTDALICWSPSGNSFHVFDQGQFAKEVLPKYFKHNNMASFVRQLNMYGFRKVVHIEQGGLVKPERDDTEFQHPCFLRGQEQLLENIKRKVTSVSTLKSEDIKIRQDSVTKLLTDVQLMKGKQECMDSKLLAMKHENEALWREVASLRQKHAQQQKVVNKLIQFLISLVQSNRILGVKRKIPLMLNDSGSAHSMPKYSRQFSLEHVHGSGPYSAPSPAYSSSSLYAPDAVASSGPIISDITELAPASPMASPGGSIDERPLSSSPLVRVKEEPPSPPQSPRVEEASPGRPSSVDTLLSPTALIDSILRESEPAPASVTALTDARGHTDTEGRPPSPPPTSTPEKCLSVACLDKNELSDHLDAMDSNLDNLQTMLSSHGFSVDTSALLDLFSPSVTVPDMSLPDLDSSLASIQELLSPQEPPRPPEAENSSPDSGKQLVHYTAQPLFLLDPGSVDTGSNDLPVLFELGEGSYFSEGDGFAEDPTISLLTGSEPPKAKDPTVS
CRX, sequence (O43186 whole entry): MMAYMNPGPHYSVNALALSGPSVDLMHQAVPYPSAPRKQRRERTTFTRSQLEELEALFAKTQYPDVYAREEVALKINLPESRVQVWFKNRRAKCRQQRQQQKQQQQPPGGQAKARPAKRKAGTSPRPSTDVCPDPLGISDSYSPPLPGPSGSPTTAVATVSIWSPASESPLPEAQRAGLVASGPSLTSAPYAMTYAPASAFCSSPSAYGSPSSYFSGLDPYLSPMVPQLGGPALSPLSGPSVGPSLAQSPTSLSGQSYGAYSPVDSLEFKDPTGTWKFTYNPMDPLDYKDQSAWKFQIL
ETV1, sequence (P50549 whole entry): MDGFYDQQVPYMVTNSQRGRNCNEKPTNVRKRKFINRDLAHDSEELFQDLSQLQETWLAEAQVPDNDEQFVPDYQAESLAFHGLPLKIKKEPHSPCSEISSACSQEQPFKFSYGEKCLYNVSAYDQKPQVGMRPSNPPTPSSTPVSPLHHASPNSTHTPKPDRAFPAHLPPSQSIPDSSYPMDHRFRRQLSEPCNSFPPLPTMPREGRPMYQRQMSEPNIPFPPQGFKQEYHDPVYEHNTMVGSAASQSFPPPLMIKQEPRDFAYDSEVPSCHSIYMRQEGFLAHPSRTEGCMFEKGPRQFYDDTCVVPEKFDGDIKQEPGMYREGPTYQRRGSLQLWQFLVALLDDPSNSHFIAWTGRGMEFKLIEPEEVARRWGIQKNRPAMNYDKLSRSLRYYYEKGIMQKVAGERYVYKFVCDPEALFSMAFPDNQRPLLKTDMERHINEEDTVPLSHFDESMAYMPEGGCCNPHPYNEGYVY

In the case of AGATTC, the binding signal in the experiment with FEV was 1.13 fold enrichment (6-mer frequency, TF over GST control); with ETV5, 1.07 fold enrichment (6-mer frequency, TF over GST control); with HSF1, 2 fold enrichment (6-mer frequency, TF over GST control); with SPIC, 1.24 fold enrichment (6-mer frequency, TF over GST control); in the experiment with ELF4, 1.16 fold enrichment (6-mer frequency, TF over GST control); with ELK4, 1.18 fold enrichment (6-mer frequency, TF over GST control). Besides, the binding signal was 1.32 fold enrichment (6-mer frequency, TF over GST control) with ETV2; 1.11 fold enrichment (6-mer frequency, TF over GST control) with ELF3; 1.41 fold enrichment (6-mer frequency, TF over GST control) with CRX; 1.22 fold enrichment (6-mer frequency, TF over GST control) with ETV1; 1.05 fold enrichment (6-mer frequency, TF over GST control) with ERF; 1.23 fold enrichment (6-mer frequency, TF over GST control) with ETV3L. Besides, the binding signal was 1.08 fold enrichment (6-mer frequency, TF over GST control) with ETS2; 1.17 fold enrichment (6-mer frequency, TF over GST control) in the experiment with SPDEF; 1.18 fold enrichment (6-mer frequency, TF over GST control) in the experiment with ETV7; 1.09 fold enrichment (6-mer frequency, TF over GST control) with ELF5; 1.15 fold enrichment (6-mer frequency, TF over GST control) with ETV3; 1.22 fold enrichment (6-mer frequency, TF over GST control) with ETV6.
